Several values for one entry are separate records, joined by “and”; a condition that tells them apart may be missing. Identical values can stand only once. Compounds without any hit were thinned out: in the full panel of roughly 83,000, 20% have a hit.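 The endpoint reported here, percent growth, reads 100 for growth as untreated, 0 for no net growth and -100 for all cells dead.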 Unmarked numbers belong to inactive results. Activity calls are given as the source filed them. Rule for the calls: active = growth percent below 10; inactive = the rest.

We go through 12 molecules from PubChem BioAssay (NCI).

Some test systems named below: NCI-H23 lung; NCI-H226 lung; NCI-H322M lung; HOP-62 NSCLC; NCI-H460 lung; HOP-92 NSCLC; NCI-H522 lung; A549/ATCC NSCLC; 786-0 renal; COLO 205 colon.
Experiment in all cases: NCI-60 one-dose screen, 48 h (100 = growth as untreated, 0 = no growth, -100 = all killed)
Conditions in all cases: 10 µM unless noted

For `Nc1ccc(/C=N/Nc2ccnc3c(N)cccc23)c2cccnc12`, the growth was 3.42% (active) with NCI-H23 lung; 89.3% with NCI-H226 lung; -4.16% (active) in the test with NCI-H322M lung; -64.3% (active) in the test with HOP-62 NSCLC; -63.8% (active) in the test with NCI-H460 lung; -17.9% (active) with HOP-92 NSCLC. The growth in the test on NCI-H522 lung was -52.2% (active); in the test with A549/ATCC NSCLC it was -43.8% (active); with 786-0 renal, -87% (active); in the test with COLO 205 colon it was -22.8% (active).

On to `CCCCCO/N=C\c1c2c(O)c3c(O)c(C)c4c(c3c1O)C(=O)C(C)(O/C=C\C(OC)C(C)C(OC(C)=O)C(C)C(O)C(C)C(O)C(C)/C=C\C=C(\C)C(=O)N2)O4` (stereo not given), for which the growth with NCI-H23 lung was 19.7%; with NCI-H226 lung, 26.9%; in the test on NCI-H322M lung, 53.2%; with HOP-62 NSCLC, 34.7%; with NCI-H460 lung, 5.62% (active); in the test with HOP-92 NSCLC, -5.96% (active). The growth was 6.3% (active) in the test on NCI-H522 lung, 20.9% with A549/ATCC NSCLC, 31.6% in the test on 786-0 renal and 2.86% (active) with COLO 205 colon.

For the molecule `COc1ccc(-c2c[nH]c(C(=O)O)c2-c2cc(OC)c(OC)c(OC)c2)cc1`, the growth in the test with NCI-H23 lung is 48.5%; with NCI-H226 lung, 88.9%; with NCI-H322M lung, 47.9%; in the test with HOP-62 NSCLC it was 37.3%; in the test on NCI-H460 lung, 14.4%; in the test with HOP-92 NSCLC it was 32.2%. Besides, the growth with NCI-H522 lung is 28.1%; in the test on A549/ATCC NSCLC, 49.4%; in the test on 786-0 renal it was 31.3%; in the test with COLO 205 colon it was 14.7%.

Regarding `O=C(/C=C/c1cccs1)Nc1ncc(Cc2ccc(Cl)c(Cl)c2)s1`, the growth was 91.4% in the test with NCI-H23 lung; 86% with NCI-H226 lung; 76.5% in the test with NCI-H322M lung; 61.5% in the test on HOP-62 NSCLC; 48% with NCI-H460 lung; 78.1% in the test on HOP-92 NSCLC. In addition, the growth was 38.9% with NCI-H522 lung, 59.4% with A549/ATCC NSCLC, 75.2% in the test on 786-0 renal and 51.4% in the test on COLO 205 colon.

Consider `CN1CCN(CCCN2c3ccccc3Sc3ccc(Cl)cc32)CC1`, for which the growth was 82.3% and 86.4% in the test on NCI-H23 lung; 95.7% and 95.1% with NCI-H226 lung; 93.1% in the test on NCI-H322M lung; 90.4% in the test with HOP-62 NSCLC; 93.4% and 96.9% in the test on NCI-H460 lung; 48.1% and 29.4% with HOP-92 NSCLC. The growth in the test with NCI-H522 lung was 81.5% and 92.9%; in the test on A549/ATCC NSCLC it was 73.9% and 80.4%; with 786-0 renal, 62.8% and 72%; with COLO 205 colon, 26.8%.

Take `Cc1cc2nc(C(Cl)Cl)nc(-c3ccc(Cl)cc3)n2n1`: the growth in the test with NCI-H23 lung is -19.9% (active); in the test on NCI-H226 lung it was 67%; in the test with NCI-H322M lung, -32.5% (active); with HOP-62 NSCLC, -8.28% (active); in the test with NCI-H460 lung it was -49.4% (active); in the test with HOP-92 NSCLC, 16.1%. Moreover, the growth was 3.6% (active) in the test with NCI-H522 lung, 0.301% (active) in the test with A549/ATCC NSCLC, 45% in the test on 786-0 renal and -37.2% (active) in the test on COLO 205 colon.

In the case of `OCc1cc(CN2CCCCC2)c(O)c2ncccc12`, the growth is 75.8% with NCI-H23 lung; 67.5% in the test with NCI-H226 lung; 25.9% with NCI-H322M lung; 35.8% with HOP-62 NSCLC; 20.7% in the test on NCI-H460 lung; 71.9% in the test on HOP-92 NSCLC. Further, the growth in the test with NCI-H522 lung was 80.7%; in the test with A549/ATCC NSCLC, 57.8%; in the test on 786-0 renal it was 57.9%; in the test on COLO 205 colon it was 47%.

Turning to `CCCCCCCCCCCCCCCC(=O)O[C@@H]1[C@@H](O)[C@@H](O)C([C@H](NC(=O)[C@@H]2C[C@@H](CCC)CN2C)[C@H](C)Cl)O[C@@H]1SC` (stereo not given in full), the growth is 102% in the test with NCI-H23 lung; 91.2% in the test with NCI-H226 lung; 97.8% with NCI-H322M lung; 101% in the test on HOP-62 NSCLC; 110% with NCI-H460 lung; 118% in the test with HOP-92 NSCLC. Moreover, the growth is 130% in the test on NCI-H522 lung, 102% in the test with A549/ATCC NSCLC, 91.8% with 786-0 renal and 103% with COLO 205 colon.

Regarding `Cc1ccc(-c2nc3nc(-c4ccccc4)nc(N4CCN(S(=O)(=O)c5ccccc5)CC4)c3o2)cc1`, the growth in the test with NCI-H23 lung is 88.3%; with NCI-H226 lung, 76.5%; with NCI-H322M lung, 101%; in the test with HOP-62 NSCLC, 72.3%; in the test with NCI-H460 lung, 73.3%; in the test with HOP-92 NSCLC, 95.1%. Besides, the growth with NCI-H522 lung is 72.9%; in the test on A549/ATCC NSCLC it was 91.5%; in the test with 786-0 renal it was 61%; in the test with COLO 205 colon, 125%.

In the case of `C=C1CC[C@@H]2[C@](C)(COC(C)=O)[C@H](OC(C)=O)CC[C@@]2(C)[C@@H]1CC(Nc1ccc(S(=O)(=O)Nc2nccs2)cc1)C1=CCOC1=O` (stereo not given in full), the growth is 38.1% with NCI-H23 lung; -14% (active) in the test with NCI-H226 lung; 59.9% in the test on NCI-H322M lung; 120% in the test with HOP-62 NSCLC; 29.5% with NCI-H460 lung; 54% in the test with HOP-92 NSCLC. Moreover, the growth was -61.9% (active) in the test on NCI-H522 lung, 43.7% with A549/ATCC NSCLC, 6.27% (active) in the test with 786-0 renal and -24.6% (active) in the test with COLO 205 colon.

In the case of `CC(=O)c1c(C)nc2ccccc2c1/C=C/c1cccc(C)c1`, the growth with NCI-H23 lung was 61.6%; with NCI-H226 lung, 75.2%; with NCI-H322M lung, 96.9%; in the test with HOP-62 NSCLC, 60.9%; with NCI-H460 lung, 33.8%; with HOP-92 NSCLC, 60.2%. For the same molecule, the growth in the test with NCI-H522 lung is 41.5%; in the test on A549/ATCC NSCLC, 43.6%; in the test on 786-0 renal, 79.7%; in the test on COLO 205 colon, 58.5%.

Take `CN(C)CCCn1c2c(c3ccc(N4CCNCC4)cc3c1=O)C(=O)c1ccccc1-2`: the growth is -59.5% (active) with NCI-H23 lung; 14.2% in the test on NCI-H226 lung; 13% with NCI-H322M lung; -34.7% (active) in the test on HOP-62 NSCLC; -47.9% (active) in the test with NCI-H460 lung; 18.4% with HOP-92 NSCLC. Further, the growth is 5.51% (active) in the test with NCI-H522 lung, -61.7% (active) in the test on A549/ATCC NSCLC, -95.3% (active) with 786-0 renal and 4.57% (active) in the test on COLO 205 colon.
